Screening data from PubChem BioAssay.
Hits are enriched below; roughly 7.8% of the tested compounds scored in any of these assays.
ALOX15 inhib: blocks human 15-lipoxygenase activity | AID 887 | purified 15hLO-1, xylenol orange hydroperoxide absorbance | P16050 | Potency, µM (highest dose often 57.1 µM), for inactives: at the top dose activity change, negative = inhibition, most hits filed as inhibitors | 74,000 tested, 1.4% active; note: % is set by controls: 0 for no effect and ±100 for the full control effect; nearly all actives have a fitted effect of over 55% in size
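Readout: Fe(III)-xylenol orange absorbance, 573-to-405 nm ratio as reaction progress. Enzyme 40 nM purified human 15hLO-1, substrate 50 uM arachidonic acid, 6 min RT after 15 min compound preincubation; Hepes pH 7.5 buffer with Triton X-100.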
TSHR ag: TSH receptor (human) agonism. P16473. HEK293-CNG-TSHR cells (CNG channel as cAMP sensor), membrane potential dye, cAMP. Potency, µM (series often up to 57.1 µM), for inactives: at the highest dose activation, actives largely listed as activators. 73,000 tested, 0.48% active. AID 926; active = well fitted activation curve with a large enough effect in the main read-out, with a control signal flat, not every such curve was filed as active; inconclusive = small, poorly fitted or top-dose-only effect, or a change in a side signal; inactive = no such curve, though single readings can be large or run the other way; % of control where 0% means no effect;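 note: the control signal comes from parental cells without the receptor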
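HEK 293 cells stably expressing TSHR and a modified CNG channel, with CNG-only parental cells as counterscreen, were preloaded 60 min at room temperature with membrane potential dye containing 100 uM RO 20-1724. Compound exposure was 30 min, and depolarization was read as fluorescence at 590 nm.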
Bst PK mod: pyruvate kinase (B. stearothermophilus) modulation; purified pyruvate kinase, luminescence ATP production; ribose 5-phosphate activator present at AC10; Potency, µM; 51,000 tested, 1.2% active; AID 361; in the data active = potency below about 11 µM; inconclusive = mostly about 12 µM to 25 µM;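 the screen sought inhibitors and activators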;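 note: scaled between full activation by ribose 5 phosphate and full inhibition by luteolin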
HEK293 cAMP cs: parental HEK293 cAMP activation (counter-screen). parental HEK293 CNG cAMP sensor, membrane potential fluorescence. Potency, µM (highest dose often 57.1 µM), for the others: top-dose activation, actives largely listed as activators. 73,000 tested, 2.5% active. AID 938; note: % of control where 0% means no effect; nearly all actives have a fitted effect of over 55% in size
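Parental HEK 293 cells stably expressing a cAMP-gated CNG channel were loaded with membrane potential dye containing 100 uM RO 20-1724 for 60 min. Compound added for 30 min; depolarization read as fluorescence intensity at 590 nm.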
Tau fil binding: binders of human tau filaments. P10636. recombinant tau filaments, thioflavin S fluorescence, 15 h; filaments grown with octadecylsulfate alongside compound. Potency, µM (highest dose often 57.1 µM), for inactives: at the top dose activity change, negative = inhibition. 71,000 tested, 2% active. AID 596;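 note: % is set by controls: 0 for no effect and ±100 for the full control effect; actives lower thioflavin S fluorescence by blocking filaments or displacing dye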
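ThS-based fibril read: tau 1 uM final, inducer ODS 30 uM final, 37 C for 15 h, ex 450/em 510 nm.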
FLuc inh: blocks Photinus pyralis firefly luciferase activity; P08659; purified firefly luciferase, luminescence, 8 min; Potency, µM (titrated, usually from 57.1 µM), without a hit: at the highest dose activity change, negative = inhibition, usual class: inhibitors; 72,000 tested, 2.2% active; note: % is set by controls: 0 for no effect and ±100 for the full control effect; nearly all actives have a fitted effect of over 40% in size
Target sequence (P08659 whole entry, looked up): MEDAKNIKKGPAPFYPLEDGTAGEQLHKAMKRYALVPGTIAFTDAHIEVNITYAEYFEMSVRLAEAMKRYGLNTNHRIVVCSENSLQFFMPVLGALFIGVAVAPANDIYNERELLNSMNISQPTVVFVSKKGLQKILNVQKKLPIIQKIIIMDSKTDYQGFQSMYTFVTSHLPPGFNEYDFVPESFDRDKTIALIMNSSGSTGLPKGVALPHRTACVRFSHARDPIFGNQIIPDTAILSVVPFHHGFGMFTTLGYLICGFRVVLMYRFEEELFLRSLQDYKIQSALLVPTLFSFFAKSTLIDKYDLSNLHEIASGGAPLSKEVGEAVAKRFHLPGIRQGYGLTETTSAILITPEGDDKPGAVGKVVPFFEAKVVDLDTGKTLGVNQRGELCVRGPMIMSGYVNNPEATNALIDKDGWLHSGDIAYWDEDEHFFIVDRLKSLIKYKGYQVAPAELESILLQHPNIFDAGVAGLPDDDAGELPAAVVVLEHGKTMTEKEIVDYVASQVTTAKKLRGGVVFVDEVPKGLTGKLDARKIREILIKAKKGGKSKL
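Substrate buffer containing 10 uM ATP (pH 7.2 imidazole, Mg2+, KCl, detergent, BSA) is dispensed, compound pinned in, then luciferase/luciferin detector mix added. After 8 min at ambient temperature, light output is measured.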
The depositor's hits bear a star; i = inactive; ? = inconclusive; . = no result shown; [ ] = remark or other dose. Unless noted, calls come from the whole dose curve; as a rule, active = well fitted curve in the direction sought with a large enough effect; inconclusive = small, poorly fitted or top-dose-only effect, or another doubt; inactive = no such curve, though single readings can be large; an effect the other way counts as inactive or inconclusive. Potency is the fitted concentration of half-maximal effect.

SMILES | ALOX15 inhib | TSHR ag | Bst PK mod | HEK293 cAMP cs | Tau fil binding | FLuc inh
COC(=O)c1sc2nc(N3CCCCC3)c3c(c2c1N)CC(C)(C)N(C)C3 | . | . | >26 | . | . | -1%[25.5 µM]
Cn1cccc1C(=O)N1CCC[C@@]2(CCN(c3ccncc3)C2)C1 | 5% | ? | . | 5µM* | 14% | 0%[11.4 µM]
CN1CCN(CCCNC(=O)c2ccc3c(c2)N(Cc2ccccc2)CCS3)CC1 | -3% | -4% | . | 2% | -14% | 0%
Cc1ccc(S(=O)(=O)N2CCC(C(=O)N3CCC[C@H]3C(=O)NCc3ccco3)CC2)cc1 | 9% | 8% | >57 | 6% | 7% | 3%
CC(=O)Nc1ccccc1-c1ccc(C)o1 | 3% | 1% | >57 | 3% | 3% | -2%
COC(=O)[C@@]1(Cc2ccc(OC)cc2)[C@H]2c3cc(C(=O)N(C)C)n(Cc4ccc(C)o4)c3C[C@H]2CN1C(=O)c1ccccc1 | . | ? | . | 16µM* | 0% | .
O=C(/C=C/Nc1ccc(F)cc1)c1ccco1 | -5% | 5% | 3.7* | 1% | -6% | 3.2µM*
O=C(NCCOc1ccccc1)c1ccc2c(c1)OCO2 | -3% | 10% | 8.1* | 7% | 3% | 6.3µM*
CC(=O)Oc1ccc(/C=C\C(=O)C[C@@H]2O[C@@H](Oc3cc(OC(C)=O)c4c(c3)O[C@@H](c3ccc(OC(C)=O)cc3)CC4=O)[C@H](OC(C)=O)[C@H](OC(C)=O)[C@@H]2OC(C)=O)cc1 | . | -5% | . | -5% | ? | 4%[11.4 µM]
CCOC(=O)Cn1nnnc1C(CC)N(Cc1cc2ccc(C)cc2[nH]c1=O)C1CCCC1 (stereo not drawn) | -28% | ? | >57 | 16µM* | 16% | 0%
Cc1cc2c(c(=O)n1C1CC1)C(c1cccc(Cl)c1)C(C#N)=C(N)O2 (stereo not drawn) | -1% | ? | >57 | 3.2µM* | 0% | 0%
Cc1ccccc1-c1nnc(SCC(=O)NC2CCCCC2)o1 | 0% | ? | >57 | 32µM* | -6% | -32%
CCOC(=O)c1nnn(-c2nonc2N)c1COc1ccccc1 | -3% | ? | . | 13µM* | 1% | -1%
CC(C)(C)NC(=O)c1ccc2nccnc2c1 | 4% | 2% | i | -4% | -6% | 0%
COc1ccc2[nH]c(=O)c(CN(Cc3ccc(C)cc3)Cc3nnnn3CC3CCCO3)cc2c1 (stereo not drawn) | ? | ? | . | ? | 38% | -7%
O=C(Nc1cccnc1)Nc1ccc(F)c(Cl)c1 | -10% | -16% | . | -12% | -12% | 20µM*
Fc1ccc(Nc2ncncc2-c2ccoc2)cc1 | -5% | 4% | . | 17% | 17% | 1%[2.29 µM]
CCCNC(=O)OC[C@@H]1O[C@H](CCO/N=C\[C@@H](C)[C@H](OCc2ccccc2)C(C)C)C=C[C@@H]1Oc1ccc(OC)cc1 | 4%[11.4 µM] | 4%[11.4 µM] | . | 5%[11.4 µM] | . | 0%[11.4 µM]
CCOC(=O)c1sc(NC(=O)CSc2nnc(C)s2)c(C(=O)OCC)c1C | -4% | ? | >57 | 13µM* | -2% | 3%
C=Cc1c(C)c2cc3[nH]c(cc4nc(cc5nc(cc1[nH]2)C(C)=C5CCC(=O)O)C(CCC(=O)O)=C4C)c(C)c3C=C | ? | -6% | . | -12% | 5µM* | -19%
N/C(CSc1nc(-c2ccccc2)c(-c2ccccc2)o1)=N\O | 13µM* | ? | . | ? | 0% | -7%
COC(=O)c1c(-c2cccs2)csc1NC(=O)c1cccnc1 | -15% | ? | 7.7* | ? | 20% | -17%
COc1ccccc1-c1nn2c(-c3ccco3)nnc2s1 | . | . | 8.2* | . | . | -26%[25.5 µM]
CS(=O)(=O)Nc1cccc(-c2ccc3ncnc(NC4CC4)c3c2)c1 | 1% | 2% | . | -12% | 68% | -1%[2.29 µM]
CC(Oc1ccc(Br)cc1)C(=O)NCc1cccnc1 (stereo not drawn) | -10% | 0% | . | -6% | . | .
SMILES | ALOX15 inhib | TSHR ag | Bst PK mod | HEK293 cAMP cs | Tau fil binding | FLuc inh
COc1ccc(OC)c(N2C(=O)C(Cl)=C(N3CCCCC3)C2=O)c1 | -6%[11.4 µM] | 14%[11.4 µM] | . | 10%[11.4 µM] | -6%[11.4 µM] | -5%
COc1ccccc1NS(=O)(=O)c1cc(C(=O)O)ccc1F | -2% | 1% | . | 2% | . | .
CCOc1ccc(Br)cc1/C=N/O | -10%[11.4 µM] | ? | . | 4µM* | 8%[11.4 µM] | 0%
COc1ccc(S(=O)(=O)N2CCC(C(=O)N3CCc4ccccc4C3)CC2)cc1 | -5% | ? | . | 32µM* | 6% | -1%
CC(C)c1cccc2c([Si](C)(C)C)c3c(nc12)-c1cccc(=O)n1C3 | . | ? | . | 25µM* | 14% | .
c1ccc2c(c1)CCCN2Cc1nnnn1CC1CCCO1 (stereo not drawn) | -22% | ? | >57 | ? | 161% | 1%
CC1(C)CCC[C@@]2(C)[C@@H]1CC[C@]1(C)OC(=O)C[C@@H]21 | . | ? | . | ? | -15% | 0%[11.4 µM]
CC(=O)[C@H]1[C@@H]2C(=O)N(c3cccc(Cl)c3)C(=O)[C@@H]2[C@H]2c3ccccc3C=CN21 | . | . | >11 | . | . | -1%[25.5 µM]
Cc1nc(SCC(=O)NCc2ccco2)c2c3c(sc2n1)CCCC3 | -6% | ? | >57 | 13µM* | 39% | 3%
CCNc1ncc2nc(-c3cc(F)cc(F)c3)c(=O)n(CCc3ccccc3)c2n1 | -5% | -14% | . | -5% | 87% | 0%[11.4 µM]
COc1ccc(-c2nc3cnc(N4CCOCC4)nc3n(Cc3cccs3)c2=O)cc1 | -6% | 14% | . | 9% | 86% | 0%[11.4 µM]
CO[C@@H]1/C=C\O[C@]2(C)Oc3c(C)c(O)c4c(O)c(cc(O)c4c3C2=O)NC(=O)/C(C)=C\C=C/[C@H](C)[C@@H](O)[C@H](C)[C@H](O)[C@H](C)[C@H](OC(C)=O)[C@@H]1C | -17%[11.4 µM] | -5%[11.4 µM] | . | -5%[11.4 µM] | -7%[11.4 µM] | 0%[11.4 µM]
O=C(Nc1ccc(Cl)cc1C(=O)Nc1ccncc1)c1ccco1 | 2.5µM* | ? | . | ? | -17% | -1%
Cc1ccc(-c2nc(-c3cccnc3)no2)c(C)c1 | 2% | 18% | ? | 26% | 0% | 13µM*
c1cc(NNc2cccc(-c3nn[nH]n3)c2)cc(-c2nn[nH]n2)c1 | 2%[11.4 µM] | -2%[11.4 µM] | . | 4%[11.4 µM] | 9%[11.4 µM] | 1%[11.4 µM]
O=C(Nc1ccc(N2CCOCC2)cc1)NC1CCCCC1 | -10% | 17% | . | -11% | . | .
Cc1nc2cnc(N(C)C)nc2n(C[C@H]2CCCO2)c1=O | 9% | ? | . | ? | 5% | 2%[11.4 µM]
O=C(Nc1ccccc1)N1CCC2(CC1)CCN(C(=O)c1csnn1)CC2 | -28% | 4µM* | . | 28% | 13% | 0%[11.4 µM]
CCCCOn1c(C)c(C(=O)OCC)c2c3nonc3ccc21 | -10% | ? | >57 | 13µM* | 18% | 2%
Cc1cc(C)c(NC(=O)c2cc3c(nc4sccn43)s2)c(C)c1 | -7% | -1% | >57 | -4% | -19% | -1%
COc1ccc(C(=O)COC(=O)c2ccco2)cc1 | 11% | 0% | 3.1* | -12% | -4% | 6.3µM*
Cc1cc(-c2csc(NC(=O)c3ccc(=O)n(C)n3)n2)c(C)n1CC1CCCO1 (stereo not drawn) | ? | -11% | 9.1* | -27% | 7.9µM* | -1%
Cn1cccc1-c1nc2ccc(NC(=O)c3ccco3)cc2[nH]1 | -4% | -5% | i | -6% | 2% | ?
